Assay results taken from PubChem BioAssay AID463116 (University of Pittsburgh Molecular Library Screening Center, 2010).
About 710 (71%) of roughly 1,000 compounds were called active. Inconclusive results (about 7%) are left out.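 The calls were made as follows: active = inhibition of receptor movement into the nucleus at or above a set limit in both runs, with normal cell brightness and cell count; inconclusive = limit reached in only one run, brightness and count normal; inactive = the rest.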 The set was probably picked from earlier hits. Not all results are given here.

assay: dynein cargo transport inhibitors, GR-EGFP translocation, confirmation, imaging, high-content imaging, GR-EGFP cells (AID 463116); conditions: 3617.4 GR-EGFP nuclear translocation imaging, dexamethasone-induced, at 20 µM; inhibition: stronger effect = higher value; z-score: measured here: cell count per field;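 as to inhibition: dexamethasone at 1 µM final in well for 30 min; nuclear minus cytoplasmic GR-EGFP mean intensity difference in channel 2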

Q: With `COc1cccc(N2C(=O)NC(=O)/C(=C\c3ccc([N+](=O)[O-])s3)C2=O)c1` as the molecule, how does the inhibition read?
A: 81.3% (active)

Q: What about the z-score of the same molecule?
A: 0.0253

Q: What does the source list for `O=C1NC(=O)N(c2ccccc2)C(=O)/C1=C/c1ccc([N+](=O)[O-])s1`?
A: inhibition: 81.8% (active); z-score: 0.0604
